Measurements published in publication PMC7862700, “An all-to-all approach to the identification of sequence-specific readers for epigenetic DNA modifications on cytosine”.

How the values were obtained:
Test in all cases: DAPPL (digital affinity profiling via proximity ligation, sequencing); 10 mM Tris-HCl pH 7.5, 50 mM NaCl, 1 mM DTT, 4% glycerol, room temperature, 30 min; GST-TFs on glutathione beads, 16-mer random dsDNA library, 0.1% formaldehyde crosslink after washing; high values mean tight binding
Conditions in all cases: protein: recombinant; tags: N-terminal GST; dsDNA, one strand shown
FLI1 = molecular target: T1, FLI1 (Homo sapiens, UniProt Q01543 1-452)
T1 sequence: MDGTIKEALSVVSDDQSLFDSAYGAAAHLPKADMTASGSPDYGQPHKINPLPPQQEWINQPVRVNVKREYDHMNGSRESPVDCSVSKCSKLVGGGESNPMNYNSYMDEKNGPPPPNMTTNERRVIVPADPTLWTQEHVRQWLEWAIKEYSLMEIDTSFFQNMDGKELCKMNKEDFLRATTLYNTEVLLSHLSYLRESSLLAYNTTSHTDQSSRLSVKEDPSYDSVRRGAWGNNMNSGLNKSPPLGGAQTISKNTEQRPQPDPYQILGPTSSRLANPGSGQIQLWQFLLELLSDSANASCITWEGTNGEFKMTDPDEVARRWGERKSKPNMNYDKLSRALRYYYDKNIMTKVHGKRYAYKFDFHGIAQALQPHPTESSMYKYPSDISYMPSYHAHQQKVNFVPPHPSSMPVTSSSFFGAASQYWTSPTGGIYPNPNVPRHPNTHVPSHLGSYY
How it was run: (§1)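 After expression in yeast as GST fusions, human transcription factors were bound to glutathione beads, DNA-barcoded and mixed with a tag-only sample. The pools were incubated with 200 nmole of a 16-mer random double-stranded DNA library in Tris/NaCl/DTT/glycerol buffer (30 min, room temperature), washed and crosslinked with 0.1% formaldehyde. Proximity ligation with BsaI/T4 ligase ran for 1 h at 37 °C, before PCR amplification and sequencing on an Illumina NextSeq500. Binding signal is a hexamer's read frequency for a factor divided by its frequency for the tag-only sample.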

ELK1 = molecular target: T2, ELK1 (Homo sapiens, UniProt P19419 1-428)
T2 sequence: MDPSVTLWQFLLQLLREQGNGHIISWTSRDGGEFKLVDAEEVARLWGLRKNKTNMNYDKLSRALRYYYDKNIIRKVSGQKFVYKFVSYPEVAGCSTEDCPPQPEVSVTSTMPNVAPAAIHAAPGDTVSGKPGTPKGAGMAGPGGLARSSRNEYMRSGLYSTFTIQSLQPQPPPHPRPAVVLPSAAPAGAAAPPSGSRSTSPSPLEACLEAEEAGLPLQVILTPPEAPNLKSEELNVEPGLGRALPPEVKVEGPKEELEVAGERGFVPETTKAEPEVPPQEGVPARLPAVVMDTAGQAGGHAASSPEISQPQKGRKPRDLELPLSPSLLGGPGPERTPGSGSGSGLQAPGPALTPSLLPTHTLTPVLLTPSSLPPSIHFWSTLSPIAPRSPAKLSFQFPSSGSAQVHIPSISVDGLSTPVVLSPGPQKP
How it was run: as §1

GABPA = molecular target: T3, GABPA (Homo sapiens, UniProt Q06546 1-454)
T3 sequence: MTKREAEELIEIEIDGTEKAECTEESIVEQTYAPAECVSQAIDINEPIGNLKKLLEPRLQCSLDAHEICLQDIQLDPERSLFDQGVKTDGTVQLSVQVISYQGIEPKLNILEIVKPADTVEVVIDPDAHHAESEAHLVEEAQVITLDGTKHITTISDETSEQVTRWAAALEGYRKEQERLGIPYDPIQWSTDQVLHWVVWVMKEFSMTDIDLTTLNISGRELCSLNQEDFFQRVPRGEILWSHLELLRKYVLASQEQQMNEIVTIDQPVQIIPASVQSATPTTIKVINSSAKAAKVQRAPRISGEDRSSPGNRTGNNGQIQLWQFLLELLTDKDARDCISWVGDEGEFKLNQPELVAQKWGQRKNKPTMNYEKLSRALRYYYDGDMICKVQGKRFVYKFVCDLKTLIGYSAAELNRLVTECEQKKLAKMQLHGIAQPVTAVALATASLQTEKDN
How it was run: as §1

ERG = molecular target: T4, ERG (Homo sapiens, UniProt P11308 1-479)
T4 sequence: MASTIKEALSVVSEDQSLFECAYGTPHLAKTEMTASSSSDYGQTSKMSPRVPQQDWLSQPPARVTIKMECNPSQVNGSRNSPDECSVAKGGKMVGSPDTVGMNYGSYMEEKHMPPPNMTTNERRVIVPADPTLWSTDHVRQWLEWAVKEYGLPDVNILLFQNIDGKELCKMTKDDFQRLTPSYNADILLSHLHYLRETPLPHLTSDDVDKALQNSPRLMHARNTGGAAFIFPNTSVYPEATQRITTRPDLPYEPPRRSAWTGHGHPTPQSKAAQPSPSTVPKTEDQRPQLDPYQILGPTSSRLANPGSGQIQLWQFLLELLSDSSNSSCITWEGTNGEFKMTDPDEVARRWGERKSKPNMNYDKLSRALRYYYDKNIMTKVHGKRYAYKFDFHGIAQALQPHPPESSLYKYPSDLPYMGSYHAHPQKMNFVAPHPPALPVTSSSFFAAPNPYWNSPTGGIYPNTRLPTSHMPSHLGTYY
How it was run: as §1

ELF1 = ELF1 (Homo sapiens, UniProt P32519 1-619)
How it was run: as §1

EHF = molecular target: T5, EHF (Homo sapiens, UniProt Q9NZC4 1-300)
T5 sequence: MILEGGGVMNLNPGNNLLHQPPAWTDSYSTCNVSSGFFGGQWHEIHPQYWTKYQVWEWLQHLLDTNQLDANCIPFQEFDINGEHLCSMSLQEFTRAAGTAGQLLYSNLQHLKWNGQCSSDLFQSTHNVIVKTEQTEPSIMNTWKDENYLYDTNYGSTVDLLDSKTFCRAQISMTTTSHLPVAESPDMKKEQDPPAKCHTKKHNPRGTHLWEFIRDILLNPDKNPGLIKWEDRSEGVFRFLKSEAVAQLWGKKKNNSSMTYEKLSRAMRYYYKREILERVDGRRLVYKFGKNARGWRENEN
How it was run: as §1

SPI1 = SPI1 (Homo sapiens, UniProt P17947 1-270)
How it was run: as §1

SPIB = SPIB (Homo sapiens, UniProt Q01892 1-262)
How it was run: as §1

ELK3 = molecular target: T6, ELK3 (Homo sapiens, UniProt P41970 1-407)
T6 sequence: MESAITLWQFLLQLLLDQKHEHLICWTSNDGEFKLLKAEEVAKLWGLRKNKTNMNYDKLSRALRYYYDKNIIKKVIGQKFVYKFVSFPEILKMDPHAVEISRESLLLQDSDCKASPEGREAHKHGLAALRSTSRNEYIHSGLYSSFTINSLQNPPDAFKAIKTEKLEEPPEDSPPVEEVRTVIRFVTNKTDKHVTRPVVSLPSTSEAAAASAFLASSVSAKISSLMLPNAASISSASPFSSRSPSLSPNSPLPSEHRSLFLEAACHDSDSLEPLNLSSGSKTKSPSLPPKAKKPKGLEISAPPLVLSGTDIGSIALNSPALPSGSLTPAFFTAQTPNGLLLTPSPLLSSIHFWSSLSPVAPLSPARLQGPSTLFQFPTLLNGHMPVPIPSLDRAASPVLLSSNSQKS
How it was run: as §1

SPIB, sequence (Q01892 whole entry): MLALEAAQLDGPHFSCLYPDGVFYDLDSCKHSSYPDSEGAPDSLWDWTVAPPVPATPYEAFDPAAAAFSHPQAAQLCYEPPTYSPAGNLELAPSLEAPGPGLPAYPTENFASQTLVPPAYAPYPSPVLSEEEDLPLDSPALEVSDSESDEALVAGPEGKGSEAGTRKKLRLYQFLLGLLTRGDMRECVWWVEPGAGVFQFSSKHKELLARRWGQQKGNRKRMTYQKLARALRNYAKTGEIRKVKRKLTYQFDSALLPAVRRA
ELF1, sequence (P32519 whole entry): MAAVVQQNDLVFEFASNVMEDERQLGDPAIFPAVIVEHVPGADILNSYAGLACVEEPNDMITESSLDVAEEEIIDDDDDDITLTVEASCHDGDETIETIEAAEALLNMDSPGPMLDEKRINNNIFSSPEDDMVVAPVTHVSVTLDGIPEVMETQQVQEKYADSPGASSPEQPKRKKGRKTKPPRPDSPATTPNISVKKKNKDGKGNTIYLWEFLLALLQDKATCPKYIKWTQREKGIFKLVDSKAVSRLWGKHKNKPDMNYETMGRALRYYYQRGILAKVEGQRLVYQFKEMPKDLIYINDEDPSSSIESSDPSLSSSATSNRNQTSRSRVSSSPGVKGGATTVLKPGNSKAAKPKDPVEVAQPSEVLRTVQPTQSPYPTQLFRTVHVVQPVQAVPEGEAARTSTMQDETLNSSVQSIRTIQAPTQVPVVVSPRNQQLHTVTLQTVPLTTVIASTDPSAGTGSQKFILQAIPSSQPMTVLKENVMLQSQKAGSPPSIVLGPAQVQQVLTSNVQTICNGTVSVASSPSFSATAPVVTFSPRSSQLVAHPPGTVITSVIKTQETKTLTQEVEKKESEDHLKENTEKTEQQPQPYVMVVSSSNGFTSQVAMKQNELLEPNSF

## CCCCGC
FLI1
  binding signal: 1.12 fold enrichment (6-mer frequency, TF over GST control)
ELK1
  binding signal: 1.19 fold enrichment (6-mer frequency, TF over GST control)
GABPA
  binding signal: 1.2 fold enrichment (6-mer frequency, TF over GST control)
ERG
  binding signal: 1.19 fold enrichment (6-mer frequency, TF over GST control)
ELF1
  binding signal: 1.27 fold enrichment (6-mer frequency, TF over GST control)
EHF
  binding signal: 1.26 fold enrichment (6-mer frequency, TF over GST control)
SPI1
  binding signal: 1.11 fold enrichment (6-mer frequency, TF over GST control)
SPIB
  binding signal: 1.19 fold enrichment (6-mer frequency, TF over GST control)
ELK3
  binding signal: 1.06 fold enrichment (6-mer frequency, TF over GST control)

## TGCACA
FLI1
  binding signal: 1.18 fold enrichment (6-mer frequency, TF over GST control)
ELK1
  binding signal: 1.18 fold enrichment (6-mer frequency, TF over GST control)
GABPA
  binding signal: 1.03 fold enrichment (6-mer frequency, TF over GST control)
ERG
  binding signal: 1.09 fold enrichment (6-mer frequency, TF over GST control)
ELF1
  binding signal: 1.1 fold enrichment (6-mer frequency, TF over GST control)
EHF
  binding signal: 1.02 fold enrichment (6-mer frequency, TF over GST control)
SPI1
  binding signal: 1.05 fold enrichment (6-mer frequency, TF over GST control)
SPIB
  binding signal: 1.13 fold enrichment (6-mer frequency, TF over GST control)
ELK3
  binding signal: 1.2 fold enrichment (6-mer frequency, TF over GST control)

## GAACAT
FLI1
  binding signal: 1.01 fold enrichment (6-mer frequency, TF over GST control)
ELK1
  binding signal: 1.02 fold enrichment (6-mer frequency, TF over GST control)
GABPA
  binding signal: 1.09 fold enrichment (6-mer frequency, TF over GST control)
ERG
  binding signal: 1.03 fold enrichment (6-mer frequency, TF over GST control)
ELF1
  binding signal: 1.02 fold enrichment (6-mer frequency, TF over GST control)
EHF
  binding signal: 1.05 fold enrichment (6-mer frequency, TF over GST control)
SPI1
  binding signal: 1.04 fold enrichment (6-mer frequency, TF over GST control)
SPIB
  binding signal: 1.01 fold enrichment (6-mer frequency, TF over GST control)
ELK3
  binding signal: 1.16 fold enrichment (6-mer frequency, TF over GST control)

## AAATGC
FLI1
  binding signal: 1.17 fold enrichment (6-mer frequency, TF over GST control)
ELK1
  binding signal: 1.29 fold enrichment (6-mer frequency, TF over GST control)
GABPA
  binding signal: 1.25 fold enrichment (6-mer frequency, TF over GST control)
ERG
  binding signal: 1.3 fold enrichment (6-mer frequency, TF over GST control)
ELF1
  binding signal: 1.25 fold enrichment (6-mer frequency, TF over GST control)
EHF
  binding signal: 1.25 fold enrichment (6-mer frequency, TF over GST control)
SPI1
  binding signal: 1.48 fold enrichment (6-mer frequency, TF over GST control)
SPIB
  binding signal: 1.18 fold enrichment (6-mer frequency, TF over GST control)
ELK3
  binding signal: 1.18 fold enrichment (6-mer frequency, TF over GST control)

## GAAACA
FLI1
  binding signal: 1.38 fold enrichment (6-mer frequency, TF over GST control)
ELK1
  binding signal: 1.4 fold enrichment (6-mer frequency, TF over GST control)
GABPA
  binding signal: 1.22 fold enrichment (6-mer frequency, TF over GST control)
ERG
  binding signal: 1.32 fold enrichment (6-mer frequency, TF over GST control)
ELF1
  binding signal: 1.35 fold enrichment (6-mer frequency, TF over GST control)
EHF
  binding signal: 1.45 fold enrichment (6-mer frequency, TF over GST control)
SPI1
  binding signal: 1.3 fold enrichment (6-mer frequency, TF over GST control)
SPIB
  binding signal: 1.36 fold enrichment (6-mer frequency, TF over GST control)
ELK3
  binding signal: 1.38 fold enrichment (6-mer frequency, TF over GST control)

## CGACAC
FLI1
  binding signal: 1.18 fold enrichment (6-mer frequency, TF over GST control)
ELK1
  binding signal: 1.14 fold enrichment (6-mer frequency, TF over GST control)
GABPA
  binding signal: 1.16 fold enrichment (6-mer frequency, TF over GST control)
ERG
  binding signal: 1.23 fold enrichment (6-mer frequency, TF over GST control)
ELF1
  binding signal: 1.24 fold enrichment (6-mer frequency, TF over GST control)
EHF
  binding signal: 1.19 fold enrichment (6-mer frequency, TF over GST control)
SPI1
  binding signal: 1.2 fold enrichment (6-mer frequency, TF over GST control)
SPIB
  binding signal: 1.25 fold enrichment (6-mer frequency, TF over GST control)
ELK3
  binding signal: 1.14 fold enrichment (6-mer frequency, TF over GST control)

## ACAACC
FLI1
  binding signal: 1.25 fold enrichment (6-mer frequency, TF over GST control)
ELK1
  binding signal: 1.28 fold enrichment (6-mer frequency, TF over GST control)
GABPA
  binding signal: 1.21 fold enrichment (6-mer frequency, TF over GST control)
ERG
  binding signal: 1.22 fold enrichment (6-mer frequency, TF over GST control)
ELF1
  binding signal: 1.16 fold enrichment (6-mer frequency, TF over GST control)
EHF
  binding signal: 1.29 fold enrichment (6-mer frequency, TF over GST control)
SPI1
  binding signal: 1.2 fold enrichment (6-mer frequency, TF over GST control)
SPIB
  binding signal: 1.28 fold enrichment (6-mer frequency, TF over GST control)
ELK3
  binding signal: 1.28 fold enrichment (6-mer frequency, TF over GST control)

## TCAAAG
FLI1
  binding signal: 1.08 fold enrichment (6-mer frequency, TF over GST control)
ELK1
  binding signal: 1.01 fold enrichment (6-mer frequency, TF over GST control)
GABPA
  binding signal: 1.13 fold enrichment (6-mer frequency, TF over GST control)
ERG
  binding signal: 1.09 fold enrichment (6-mer frequency, TF over GST control)
ELF1
  binding signal: 1.19 fold enrichment (6-mer frequency, TF over GST control)
EHF
  binding signal: 1.02 fold enrichment (6-mer frequency, TF over GST control)
SPI1
  binding signal: 1.1 fold enrichment (6-mer frequency, TF over GST control)
SPIB
  binding signal: 1.11 fold enrichment (6-mer frequency, TF over GST control)
ELK3
  binding signal: 1.15 fold enrichment (6-mer frequency, TF over GST control)
